Inconclusive results are not listed. Activity calls are given as the source filed them. Calls come from the whole dose curve.
% is set by controls: 0 for no effect and ±100 for the full control effect; potency is the fitted concentration of half-maximal effect.
Note: nearly all actives have a fitted effect of over 45% in size.

The first assay can be described thus: p53 small molecule agonists, cell-based qHTS assay with human liver microsomes: qHTS cell viability counter screen (AID 1963579). As to conditions: p53RE-bla HCT-116 viability, ATP luminescence, 16 h, HLM; series mostly up to 66 µM; activity change, negative = cytotoxicity: at the top concentration. The gist of the method:
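Cells carrying the p53 response-element beta-lactamase reporter are treated for 16 h at 37 C with test compounds in the presence of human liver microsomes and NADPH (both 0.5 mg/mL final); ATP-based CellTiter-Glo luminescence then reports viability.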
`CCCCCCCCP(=O)(O)O`: the “activity change, negative = cytotoxicity” value was 18.1% (inactive).
Still for that read-out and setting: for `c1ccc2c(c1)CCNC2` the value was 4.42% (inactive); for `C[C@]12Cc3nonc3C[C@@H]1CC[C@@H]1[C@@H]2CC[C@@]2(C)[C@H]1CC[C@]2(C)O`, -3.78% [at 30.3 µM] (inactive).
Still for that read-out and setting: under `Nc1cc(Cl)ccc1Cl` stands 5.25% (inactive); under `Clc1cccc(N2CCNCC2)c1`, 12.9% [at 30.3 µM] (inactive); under `N#Cc1c(Cl)cccc1Cl`, -2.04% (inactive).
The same measure, in the same setting: under `COc1ccc(CN2CCNCC2)c(OC)c1OC` stands 11.5% [at 30.3 µM] (inactive); under `CC(Cc1ccccc1)N(C)Cc1ccco1` (stereo not given), -2.85% [at 30.3 µM] (inactive); under `ClCC(Cl)Cl`, -10.2% (inactive).
`CC[C@@H](CO)NC(=O)[C@@H]1C=C2c3cccc4c3c(cn4C)C[C@H]2N(C)C1`: the “activity change, negative = cytotoxicity” value was -0.449% [at 30.3 µM] (inactive).
Still for that read-out and setting: under `CC1NCCOC1c1ccccc1` (stereo not given) stands 1.19% [at 30.3 µM] (inactive); under `O=C(Cc1ccccc1)OCCc1ccccc1`, -0.296% (inactive).
For the compound `O=C(Cl)c1ccc(Cl)cc1`, the “activity change, negative = cytotoxicity” value was 5.31% (inactive).
Turning to `COc1ccc(C(=O)N2CCCC2=O)cc1`, the “activity change, negative = cytotoxicity” value was -4.93% [at 30.3 µM] (inactive).
On to `ClCCCN1CCN(c2cccc(Cl)c2)CC1`, for which the “activity change, negative = cytotoxicity” value is 0.221% [at 30.3 µM] (inactive).
Still for that read-out and setting: under `C=CCC1([C@H](C)CCC)C(=O)NC(=O)NC1=O` stands 1.05% (inactive); under `ClC(Cl)=C(Cl)Cl`, 3.68% (inactive); under `CCN(C(C)=O)c1cccc(-c2ccnc3c(C#N)cnn23)c1`, 0.603% [at 30.3 µM] (inactive).
Still for that read-out and setting: for `CCCN1CCC[C@@H]2Cc3[nH]ncc3C[C@H]21` the value was 0.231% [at 30.3 µM] (inactive).
On the same count and under the same terms, under `CC#Cc1cc(C)nc(Nc2ccccc2)n1` stands 5.77% (inactive); under `BrCCCCBr`, 2.59% (inactive).
As to `O=c1[nH]oc2c1CCNC2`, the “activity change, negative = cytotoxicity” value is -1.48% [at 30.3 µM] (inactive).
On the same count and under the same terms, under `O=C1OC(CCN2CCCCC2)OC1(c1ccccc1)c1ccccc1` (stereo not given) stands 14.8% [at 30.3 µM] (inactive).
Still for that read-out and setting: under `N[C@@H](Cc1ccc(Oc2cc(I)c(O)c(I)c2)c(I)c1)C(=O)O` stands 1.99% [at 30.3 µM] (inactive).
Turning to `O=S1(=O)OC(c2cc(Br)c(O)c(Br)c2)(c2cc(Br)c(O)c(Br)c2)c2ccccc21`, the Potency is 21 µM (active).
As to `[Cl][Sn]([Cl])([Cl])[Cl]`, the “activity change, negative = cytotoxicity” value is 0.457% (inactive).
In the case of `O=[N+]([O-])c1ccc(CCl)cc1`, the “activity change, negative = cytotoxicity” value was -0.419% (inactive).
On to `O=C(CCCN1CCC(n2c(=O)[nH]c3ccccc32)CC1)c1ccc(F)cc1`, for which the “activity change, negative = cytotoxicity” value is -12.2% [at 30.3 µM] (inactive).
As to `COc1cc(CC#N)cc(OC)c1OC`, the “activity change, negative = cytotoxicity” value is 7.54% [at 30.3 µM] (inactive).
The same measure, in the same setting: for `CC(C)NCC(O)c1ccc([N+](=O)[O-])cc1` (stereo not given) the value was -11.8% [at 30.3 µM] (inactive); for `CC(C(O)c1ccccc1)N(C)C/C=C/c1ccccc1` (stereo not given), 0.497% [at 30.3 µM] (inactive).
The same measure, in the same setting: for `CC[C@@H](CO)NC(=O)[C@@H]1C=C2c3cccc4[nH]cc(c34)C[C@H]2N(C)C1` the value was -0.72% [at 30.3 µM] (inactive); for `CC(Cl)(Cl)Cl`, 3.12% (inactive); for `CCOC(=O)CC(=O)CCl`, 3.12% (inactive).
The same measure, in the same setting: for `CNC(C)Cc1ccccc1OC` (stereo not given) the value was -3.28% [at 30.3 µM] (inactive); for `CC(C)NCC(O)c1ccccc1Cl` (stereo not given), -7.37% [at 30.3 µM] (inactive); for `CCN(CC)CCOC(=O)C(C)(c1ccccc1)c1ccccc1`, -1.59% [at 30.3 µM] (inactive).
Turning to `ClCc1cccc(Cl)c1`, the “activity change, negative = cytotoxicity” value was -2.09% [at 30.3 µM] (inactive).
In the case of `CC1=C2C[C@H]3[C@@H](CC=C4C[C@@H](O)CC[C@@]43C)[C@@H]2CC[C@]12O[C@@H]1C[C@H](C)CN[C@H]1[C@H]2C`, the “activity change, negative = cytotoxicity” value is 14.3% [at 30.3 µM] (inactive).
For `CC(C)[C@H](C(=O)OC(C#N)c1cccc(Oc2ccccc2)c1)c1ccc(OC(F)F)cc1` (stereo not given in full), the “activity change, negative = cytotoxicity” value was -11.3% (inactive).

A further assay is described as follows: p53 small molecule agonists, cell-based qHTS assay with rat liver microsomes: qHTS cell viability counter screen (AID 1963580). As to conditions: p53RE-bla HCT-116 + rat microsomes, ATP viability, 16 h; series mostly up to 66 µM; activity change, negative = cytotoxicity: at the top concentration. Summed up: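 p53RE-bla HCT-116 cells (4,000/well) rested 5 h at 37 C, then given Tox21 compounds in DMSO with rat liver microsomes (0.5 mg/mL final) plus NADPH (0.5 mg/mL final) for 16 h at 37 C. Viability read by CellTiter-Glo luminescence after 30 min at room temperature.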
A general note: In qHTS, concentration-response curves come from the screen itself.
For `CCCCCCCCP(=O)(O)O`, the “activity change, negative = cytotoxicity” value is -5.81% (inactive).
The same measure, in the same setting: for `c1ccc2c(c1)CCNC2` the value was -0.648% (inactive); for `C[C@]12Cc3nonc3C[C@@H]1CC[C@@H]1[C@@H]2CC[C@@]2(C)[C@H]1CC[C@]2(C)O`, -17.4% [at 30.3 µM] (inactive); for `Nc1cc(Cl)ccc1Cl`, 2.66% (inactive).
Consider `Clc1cccc(N2CCNCC2)c1`, for which the “activity change, negative = cytotoxicity” value was -3.52% [at 30.3 µM] (inactive).
As for `N#Cc1c(Cl)cccc1Cl`, the “activity change, negative = cytotoxicity” value is -1.93% (inactive).
For `COc1ccc(CN2CCNCC2)c(OC)c1OC`, the “activity change, negative = cytotoxicity” value was -0.781% [at 30.3 µM] (inactive).
In the case of `CC(Cc1ccccc1)N(C)Cc1ccco1` (stereo not given), the “activity change, negative = cytotoxicity” value was -0.109% [at 30.3 µM] (inactive).
As to `ClCC(Cl)Cl`, the “activity change, negative = cytotoxicity” value is -0.205% (inactive).
`CC[C@@H](CO)NC(=O)[C@@H]1C=C2c3cccc4c3c(cn4C)C[C@H]2N(C)C1`: the “activity change, negative = cytotoxicity” value is 13.8% [at 30.3 µM] (inactive).
On the same count and under the same terms, for `CC1NCCOC1c1ccccc1` (stereo not given) the value was 2.84% [at 30.3 µM] (inactive); for `O=C(Cc1ccccc1)OCCc1ccccc1`, 2.09% (inactive); for `O=C(Cl)c1ccc(Cl)cc1`, -4.68% (inactive).
On to `COc1ccc(C(=O)N2CCCC2=O)cc1`, for which the “activity change, negative = cytotoxicity” value is -4.41% [at 30.3 µM] (inactive).
For the compound `ClCCCN1CCN(c2cccc(Cl)c2)CC1`, the “activity change, negative = cytotoxicity” value was -0.74% [at 30.3 µM] (inactive).
On the same count and under the same terms, for `C=CCC1([C@H](C)CCC)C(=O)NC(=O)NC1=O` the value was 0.558% (inactive); for `ClC(Cl)=C(Cl)Cl`, -0.584% (inactive).
The same measure, in the same setting: under `CCN(C(C)=O)c1cccc(-c2ccnc3c(C#N)cnn23)c1` stands -7.7% [at 30.3 µM] (inactive).
For the compound `CCCN1CCC[C@@H]2Cc3[nH]ncc3C[C@H]21`, the “activity change, negative = cytotoxicity” value was 0.0521% [at 30.3 µM] (inactive).
On the same count and under the same terms, for `CC#Cc1cc(C)nc(Nc2ccccc2)n1` the value was 3.31% (inactive); for `BrCCCCBr`, 3.64% (inactive); for `O=c1[nH]oc2c1CCNC2`, 1.28% [at 30.3 µM] (inactive).
On the same count and under the same terms, for `O=C1OC(CCN2CCCCC2)OC1(c1ccccc1)c1ccccc1` (stereo not given) the value was 7.97% [at 30.3 µM] (inactive); for `N[C@@H](Cc1ccc(Oc2cc(I)c(O)c(I)c2)c(I)c1)C(=O)O`, 9.78% [at 30.3 µM] (inactive).
Regarding `O=S1(=O)OC(c2cc(Br)c(O)c(Br)c2)(c2cc(Br)c(O)c(Br)c2)c2ccccc21`, the Potency was 18.7 µM (active).
Regarding `[Cl][Sn]([Cl])([Cl])[Cl]`, the “activity change, negative = cytotoxicity” value was 1.76% (inactive).
Still for that read-out and setting: for `O=[N+]([O-])c1ccc(CCl)cc1` the value was -0.565% (inactive); for `O=C(CCCN1CCC(n2c(=O)[nH]c3ccccc32)CC1)c1ccc(F)cc1`, -3.6% [at 30.3 µM] (inactive).
On the same count and under the same terms, under `COc1cc(CC#N)cc(OC)c1OC` stands -0.866% [at 30.3 µM] (inactive); under `CC(C)NCC(O)c1ccc([N+](=O)[O-])cc1` (stereo not given), 2.91% [at 30.3 µM] (inactive); under `CC(C(O)c1ccccc1)N(C)C/C=C/c1ccccc1` (stereo not given), 5.76% [at 30.3 µM] (inactive).
On the same count and under the same terms, under `CC[C@@H](CO)NC(=O)[C@@H]1C=C2c3cccc4[nH]cc(c34)C[C@H]2N(C)C1` stands -17% [at 30.3 µM] (inactive).
Regarding `CC(Cl)(Cl)Cl`, the “activity change, negative = cytotoxicity” value was 2.83% (inactive).
The same measure, in the same setting: for `CCOC(=O)CC(=O)CCl` the value was 1.95% (inactive).
For the compound `CNC(C)Cc1ccccc1OC` (stereo not given), the “activity change, negative = cytotoxicity” value was -2.04% [at 30.3 µM] (inactive).
On the same count and under the same terms, for `CC(C)NCC(O)c1ccccc1Cl` (stereo not given) the value was -4.06% [at 30.3 µM] (inactive).
Still for that read-out and setting: for `CCN(CC)CCOC(=O)C(C)(c1ccccc1)c1ccccc1` the value was -1.52% [at 30.3 µM] (inactive); for `ClCc1cccc(Cl)c1`, 0.307% [at 30.3 µM] (inactive); for `CC1=C2C[C@H]3[C@@H](CC=C4C[C@@H](O)CC[C@@]43C)[C@@H]2CC[C@]12O[C@@H]1C[C@H](C)CN[C@H]1[C@H]2C`, 1.6% [at 30.3 µM] (inactive).
On the same count and under the same terms, for `CC(C)[C@H](C(=O)OC(C#N)c1cccc(Oc2ccccc2)c1)c1ccc(OC(F)F)cc1` (stereo not given in full) the value was -17% (inactive).

The record behind these values is PubChem BioAssay (Tox21).
